High-throughput results from PubChem BioAssay.
SRC2 inh – inhibits human steroid receptor coactivator 2 | inhibition, % at 9 µM | actives 0.17% (n = 370,000) | AID 651957 | HEK293 GAL4-SRC2 luciferase reporter, luminescence;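 active = inhibition above the mean inhibition of all tested compounds plus 3 SD, set per campaign, cut at about 52% in these data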;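 note: 0% = DMSO treated cells and 100% = cells given Gossypol at 36 µM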
NCOA1 inh – inhibitors of human steroid receptor coactivator 1 (SRC1); Q15788; HEK293 GAL4-SRC1 luciferase reporter, luminescence; inhibition, % at 3.6 µM; actives 0.12% (n = 360,000);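 active = inhibition above the campaign mean plus 3 SD, with each screening campaign given its own cutoff, cut at about 60% in these data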;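 note: 0% = DMSO treated cells and 100% = gossypol at 36 µM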
Shn3 3UTR inh – inhibitors of Schnurri-3 3'UTR reporter in osteoblasts. inhibition, % at 12.5 µM. Clone20 osteoblast Shn3 3'UTR firefly luciferase, 24 h. actives 0.52% (n = 360,000);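 active = mean inhibition of at least 75% with every replicate also reaching 75%; inconclusive = mean inhibition at least 75% but some replicate below; inactive = mean inhibition below 75%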;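 note: 0% = median of neutral control wells and 100% = pilot-screen positive control compound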
LRH-1 inv ag – inverse agonists of human LRH-1 (NR5A2). actives 0.13% (n = 360,000). O00482. inhibition, % at 3.6 µM. HEK293T StAR-luciferase reporter, LRH-1 transfected, 24 h;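 active = inhibition above the mean inhibition of all tested compounds plus 3 SD, cut at about 73% in these data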;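 note: 0% = DMSO wells and 100% = reporter-only cells lacking LRH-1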
Gli-Sufu block – Gli-Sufu pathway antagonism | Sufu-KO-LIGHT fibroblasts, Gli luciferase reporter luminescence | inhibition, % at 5 µM | actives 0.74% (n = 340,000);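 active = inhibition above about 55%, limit read from the data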;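 note: 0% = DMSO-treated cells and 100% = wells with medium but no cells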
NCOA3 inh – inhibits human SRC3 coactivator. Q9Y6Q9. HEK293 GAL4-SRC3 luciferase reporter, luminescence. inhibition, % at 3.6 µM. actives 0.17% (n = 360,000). AID 588352;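 active = inhibition above a per-campaign cutoff, the mean of all compounds plus 3 SD, cut at about 60% in these data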;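 note: 0% = DMSO-treated cells and 100% = gossypol-treated cells at 36 µM; higher means less SRC3-driven luciferase light from the GAL4 reporter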
Starred values were filed as active, the others as inactive; i = inactive; ? = inconclusive; / = not tested or not shown. Rows were chosen to be rich in hits. Some 1.1% of all compounds tested hit in one or more screens of this group.

SMILES	SRC2 inh	NCOA1 inh	Shn3 3UTR inh	LRH-1 inv ag	Gli-Sufu block	NCOA3 inh
CN(C)c1ccc(C=c2c3cc([N+](=O)[O-])ccc3n3c2cc(-c2ccccc2)[n+]3C)cc1	-4	12	86*	61	81*	53
Cc1cc(C)c2c(N)c(C(=O)Nc3ncc(C)s3)sc2n1	77*	46	76	52	67*	49
O=C(c1ccc(N2CCCC2=O)cc1)N1CCOCC1	-1	6	-46	-30	-3	-12
CCOC(=O)[C@@]12CCC3=C1N(CCC3)C(=O)[C@H](CC(=O)NCCCOC)C2	9	/	/	/	/	/
O=C(NC1CCCCN(Cc2ccc(Cl)cc2)C1=O)c1ccc(F)c(F)c1 (stereo unspecified)	11	/	/	/	/	/
COc1ccc(Cn2c(SCc3ccc(C)cc3)nc3cc(OC)c(OC)cc3c2=N)cc1Cl	9	-8	26	22	30	0
COc1ccc(Cl)cc1C(=O)Nc1nc2ccccc2[nH]1	54*	-28	7	-17	-80	-25
c1ccc(Cn2c(SCC3CCC3)nnc2-c2cccnc2)cc1	-8	/	/	/	/	/
Cc1ccc(/C=C/c2ccc(N(C)C)cc2)[n+](C)c1	-15	42	79	59	85*	49
CCN(CC)CCCNc1nc2ccccc2c2[nH]c3ccc(OC)cc3c12	-273	28	92*	52	3	42
Cc1nc2ccc(C(=O)N3CCN(C(=O)C(Cl)Cl)CC3)cc2n1C1CCCC1	-17	/	/	/	/	/
CCOC(=O)c1cnc(-n2nc(C)cc2C)nc1NNc1nc(-c2ccccc2)cc(-c2ccccc2)n1	/	3	92*	-2	37	19
CC1CCCCN1c1ncnc(N)c1[N+](=O)[O-] (stereo unspecified)	43	45	14	5	-16	43
OC(CNCCC1C=Nc2ccccc21)Cn1c2ccc(Cl)cc2c2cc(Cl)ccc21 (stereo unspecified)	-14	0	93*	7	-2	-5
Cc1cc(C(=O)O[C@@H]2CCC[C@]3(C(=O)N(Cc4ccccc4)c4ccccc43)[C@H]2NC(=O)CCc2ccccc2)no1	-1	/	/	/	/	/
CC(=O)Nc1ccc(NC(=O)N2CCOCC2)cc1	-15	-3	3	-42	/	4
Oc1cc(Nc2ccccc2)cc2cccnc12	8	-2	94*	21	9	-13
COCC#Cc1ccc(CC[C@H]2O[C@H]3CC[C@H](CO)O[C@H]3C[C@H]2n2cc(C(C)(C)O)nn2)cc1	-15	/	/	/	/	/
CCC(CO)Oc1cc(NCc2ccccc2)c2ncn(C(C)C)c2c1 (stereo unspecified)	-11	10	11	-9	5	-26
CN(Cc1ccccc1)S(=O)(=O)c1cccc(C(=O)OCc2cccc([N+](=O)[O-])c2)c1	-4	/	/	/	/	/
CSC(=S)NN=C(C)c1cccc(C)n1	-23	-21	93*	-18	92*	-20
CCOc1cc(C(=O)OCc2ccc([N+](=O)[O-])cc2)ccc1OCC(=O)N1CCOCC1	-3	0	-10	7	-3	2
COc1ccc(Cn2c(SCc3cc(C)ccc3C)nc3cc(OC)c(OC)cc3c2=N)cc1	-1	-11	96*	2	18	6
CC(C)(O)C#Cc1ccc([C@@H]2C[C@H]3CN(c4ccccc4)C(=O)[C@]34CCCN24)s1	7	53	95*	60	46	57
O=S(=O)(CC1NCc2ccccc21)NC1CCCC1 (stereo unspecified)	-2	/	/	/	/	/
SMILES	SRC2 inh	NCOA1 inh	Shn3 3UTR inh	LRH-1 inv ag	Gli-Sufu block	NCOA3 inh
CCN1/C(=C\C=C(C(C)=O)C(C)=O)Sc2ccccc21	-20	-2	14	10	12	-31
O=C(c1cccc(C(F)(F)F)c1)N1CC[C@H]2[C@H](CCCN2Cc2ccc(F)cc2)C1	3	/	/	/	/	/
Brc1ccc2ncnc(NCc3ccccc3)c2c1	55*	67*	75	41	43	64*
COc1ccc(S(=O)(=O)N2CCOCC2)cc1NC(=O)CCNC(=O)c1ccc([N+](=O)[O-])cc1	48	55	-9	82*	7	45
S=C(NNc1ccnc2cc(Cl)ccc12)Nc1ccc(Cl)cc1Cl	-16	7	88*	-5	20	-2
Cc1ccc(Nc2nc(N3CCOCC3)c3ccccc3n2)cc1	-12	-2	53	-40	1	8
O=C1C(=O)c2cccnc2-c2ncccc21	94*	89*	95*	104*	/	91*
Cc1ccc(S(=O)(=O)N2CCCCC2)cc1NS(=O)(=O)c1ccccc1F	-14	6	95*	22	3	-6
COc1ccc([N+](=O)[O-])c(S(=O)(=O)c2ccccc2)n1	35	21	54	-6	4	21
O=C(c1ccc2c3c(cccc13)CC2)C1CCCN(Cc2ccncc2)C1 (stereo unspecified)	13	12	/	15	9	8
CC(=C\c1ccccc1)/C=C1/SC(=S)N(CCCC(=O)O)C1=O	53*	-9	9	3	5	2
CN(C)c1ccc(C=c2c3ccccc3n3c2c2c([n+]3C)CCCC2)cc1	-18	69*	91*	94*	89*	79*
O=C(N/N=C/c1ccc(O)cc1O)c1ccncc1	-21	3	4	-14	2	11
COc1ccc(-n2nc(C(=O)NCC(=O)NC(C)C)c3ccccc3c2=O)cc1OC	-25	1	14	6	-1	-5
Cc1ccc(NC(=O)CCC(=O)N/N=C/c2ccc([N+](=O)[O-])o2)cc1C	-5	3	/	0	-6	-2
O=C(N/N=C/c1cccc2nccnc12)c1ccccc1O	9	0	45	-8	2	6
COP(=O)(OC)C(NC(=O)OCc1ccccc1)C(C)C (stereo unspecified)	-5	/	/	/	/	/
O=C(CCCN1C(=O)S/C(=C\c2ccccc2)C1=O)NNC(=O)c1ccccc1O	78*	60	28	42	36	71*
Nc1ncnc2c(C3OC(CO)C(O)C3O)scc12 (stereo unspecified)	51	66*	97*	96*	44	84*
CC(=O)N(Cc1ccc(F)cc1)C1=C(NCc2ccccc2)C(=O)c2ccccc2C1=O	/	24	83	40	92*	63*
CCOc1ccc(N=Nc2ccc(O)c3ncccc23)cc1	15	-28	90*	0	-14	11
Cc1c(CCC(=O)N2CCC(C(=O)O)CC2)c(=O)oc2cc3oc4c(c3cc12)CCCC4	63*	-4	8	-6	6	-53
CN(C)CCNC(=O)c1cccc2nc3cccc(F)c3nc12	i	13	91*	58	22	25
O=[N+]([O-])c1ccc(NC(c2ccccc2)c2ccc3cccnc3c2O)cc1 (stereo unspecified)	20	73*	91*	38	70*	87*
Cc1cc(/C=C2\Sc3ccccc3N2C)cc(C)[n+]1CC1CCCO1 (stereo unspecified)	-1	43	89*	62	88*	48
